# Test results taken from article PMC4336329 (PLoS ONE, 2015).
# In all, about 310,000 compounds went through this assay and about 14,000 (4.5%) showed an effect of 50% or more. Effects have a minus sign here. Shown is part of a subset that was picked to be rich in strong results.
# Target: human ether-à-go-go-related gene (hERG) potassium channel (human, UniProt Q12809)
# Assay: primary screen, population patch clamp on CHO cells stably expressing hERG; higher = less effect of the substance
# 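Note: peak tail current of the secondary pulse compared with the same well before compound.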
# Sequence of human ether-à-go-go-related gene (hERG) potassium channel (Q12809 whole entry, looked up): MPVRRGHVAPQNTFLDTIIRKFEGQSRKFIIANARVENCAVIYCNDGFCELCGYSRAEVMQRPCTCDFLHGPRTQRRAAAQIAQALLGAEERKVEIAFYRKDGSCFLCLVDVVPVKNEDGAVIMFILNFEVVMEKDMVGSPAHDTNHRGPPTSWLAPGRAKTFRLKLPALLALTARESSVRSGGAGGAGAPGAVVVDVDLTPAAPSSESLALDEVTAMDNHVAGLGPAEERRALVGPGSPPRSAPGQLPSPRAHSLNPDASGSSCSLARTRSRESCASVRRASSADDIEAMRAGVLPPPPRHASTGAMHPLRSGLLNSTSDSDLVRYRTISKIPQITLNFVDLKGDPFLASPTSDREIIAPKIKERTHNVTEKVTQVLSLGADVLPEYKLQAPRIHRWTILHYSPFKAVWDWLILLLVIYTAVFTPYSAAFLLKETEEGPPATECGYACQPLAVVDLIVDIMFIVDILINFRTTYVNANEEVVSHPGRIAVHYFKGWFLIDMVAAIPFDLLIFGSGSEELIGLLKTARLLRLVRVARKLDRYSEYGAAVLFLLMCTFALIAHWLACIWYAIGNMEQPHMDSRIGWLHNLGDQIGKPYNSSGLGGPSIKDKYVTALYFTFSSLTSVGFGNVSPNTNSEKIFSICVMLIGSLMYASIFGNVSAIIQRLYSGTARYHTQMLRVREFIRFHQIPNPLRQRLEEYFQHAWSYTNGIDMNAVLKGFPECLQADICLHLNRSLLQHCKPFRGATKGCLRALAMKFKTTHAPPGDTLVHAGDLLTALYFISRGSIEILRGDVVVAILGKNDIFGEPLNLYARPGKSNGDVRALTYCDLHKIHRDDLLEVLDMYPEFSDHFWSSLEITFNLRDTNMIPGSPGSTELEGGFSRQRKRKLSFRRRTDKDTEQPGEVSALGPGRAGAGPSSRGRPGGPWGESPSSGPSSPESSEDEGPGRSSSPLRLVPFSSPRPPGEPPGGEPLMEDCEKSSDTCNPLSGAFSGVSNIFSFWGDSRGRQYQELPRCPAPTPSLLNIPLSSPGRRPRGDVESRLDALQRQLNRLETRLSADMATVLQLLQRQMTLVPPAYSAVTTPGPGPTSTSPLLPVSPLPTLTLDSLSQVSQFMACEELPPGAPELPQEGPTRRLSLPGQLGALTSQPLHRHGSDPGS
row,SMILES,"hERG current change (%, negative = inhibition) at 10uM [%]"
1,C[C@H]1C(=O)N(C)CCN1Cc1cn(C)nc1-c1ccc(Oc2ccccc2)cc1,-4.92
2,Brc1ccc2c(c1)OCCOCCOc1cc(Br)ccc1OCCOCCOCCO2,-4.86
3,CCOC(=O)N1CCN(C(=O)c2ccc(NC(=O)c3ccc(C)cc3)cc2)CC1,-13.3
4,Cn1cncc1C#Cc1c(C=O)n(C)c2ccccc12,19.8
5,CS(=O)(=O)N(CC(=O)NCc1ccncc1)C1CCCCC1,1.91
6,COc1ccc(-n2c(Cc3ccccc3)nc3ccccc3c2=O)cc1,-92.8
7,CCOc1ccc(NC(=O)CN2CCN(CC(=O)Nc3cccc(F)c3)CC2)cc1,-86.3
8,CCOC(=O)c1ccc(NC(=S)N(CCN(C)C)Cc2cccs2)cc1,-9.16
9,CCOC(=O)CCNC(=O)Nc1cc2nc(C)n(Cc3cccc(Cl)c3)c2nc1C,4.33
10,OC(CNCC1(N2CCCCC2)CCCCC1)COc1ccc(Cl)cc1Cl (stereo not shown),-73.7
11,O=C(c1ccco1)N1CCN(CCCCN2C(=O)c3ccccc3C2=O)CC1,-40
12,CCOc1nc(-c2ccccc2O)nc2ccccc12,2.42
13,Cc1c(C(=O)N(Cc2ccccc2)C2CCS(=O)(=O)C2)oc2ccccc12 (stereo not shown),-38.5
14,Nc1ccccc1NC1=CC(=O)CC(c2ccco2)C1 (stereo not shown),10.4
15,CCN1CCN(C(=O)/C=C/c2ccc([N+](=O)[O-])cc2)CC1,-64.2
16,COC(=O)c1ccc(CNCC(O)COc2ccc(-c3ccccc3)cc2)cc1 (stereo not shown),13.1
17,CCOc1c2ccc(C(=O)NCc3ccco3)cc2nn1CCOC,-0.63
18,CCCCN(CC)CCNC(=O)c1nn(-c2ccc(OC)cc2)c(=O)c2c1c1ccccc1n2C,0.748
19,Cc1cccnc1NC(=O)c1cccc(S(=O)(=O)N2CCCC2)c1,-8.13
20,Cc1cccc(C(=O)N2CCCN(C(=O)c3cccc(C)c3)CC2)c1,-0.26
21,COCCNC(=O)c1onc(CSc2ccccc2)c1C(=O)O,7.09
22,CCSCCOC(=O)C1=C(C)NC(=O)NC1c1ccc2c(c1)OCO2 (stereo not shown),-13.4
23,CCOc1ccc(NC(=O)c2cccc3c2C(=O)N(Cc2cccnc2)C3)cc1,-22
24,COc1ccc(OC)c(NC(=O)CCCCCn2nnc3ccccc3c2=O)c1,-2.09
25,COc1ccc(C2CC(c3ccc([N+](=O)[O-])cc3)=NN2C(C)=O)cc1 (stereo not shown),-64.5

row,SMILES,"hERG current change (%, negative = inhibition) at 10uM [%]"
1,COc1ccc(/C=C/C(=O)c2ccc(NC3=NCCCS3)cc2)cc1OC,-37.7
2,COc1cc(OC)cc(C(=O)N2CCN(C(=O)COc3ccc4ccccc4c3)CC2)c1,-64.8
3,O=C(NCCN1CCOCC1)c1ccc(CSc2nc3ccncc3n2Cc2ccc(F)cc2)cc1,-8.35
4,CC1CCc2sc(C(=O)NC3CCN(Cc4ccccc4)CC3)cc2C1 (stereo not shown),-54.1
5,N=c1c(C(=O)NCC2CCCO2)cc2c(=O)n3ccccc3nc2n1C1CCCC1 (stereo not shown),-76.9
6,Cc1oc(-c2cccc(Cl)c2)nc1CN(C)C1CCOC1 (stereo not shown),0.385
7,Cn1c(=O)[nH]c(=O)c2c1nc(N1CCN(Cc3ccccc3)CC1)n2CCCc1ccccc1,-31.9
8,COc1cc(C)c(CN2CC=C(c3ccc(F)cc3)CC2)cc1C,-37.2
9,CCN(Cc1nc(-c2ccc(Cl)cc2)no1)CC1CCCO1 (stereo not shown),-62.9
10,COc1ccc(CN(C)CC2CCCN(CCc3ccc(Cl)cc3)C2)cc1OC (stereo not shown),-88.5
11,CNC(=O)CSc1nnc(-c2cccnc2)n1-c1ccc(C)cc1,13.6
12,CCOC(=O)c1sc(NC(=O)CSc2nnnn2-c2ccccc2)c(C(=O)OCC)c1C,4.34
13,CCOc1cc(S(=O)(=O)NCC2CCCO2)ccc1F (stereo not shown),13.8
14,O=C(Nc1cccnc1)c1ccccc1-c1nc(-c2ccccc2F)no1,-16.4
15,Cc1cccc(C)c1NC(=O)C1(N(Cc2ccco2)C(=O)CC2NC(=O)NC2=O)CCCCC1 (stereo not shown),7.25
16,O=C1[C@H]2CC3CCC2(O3)[C@@H]2OCCCN12 (stereo partly shown),4.02
17,CC(=O)c1cccc(NC(=O)N2CCCC2C(=O)NCc2ccccc2)c1 (stereo not shown),15
18,Cc1ccc(C(=O)N/C(N)=N/c2nc3ccccc3o2)cc1,-2.82
19,O=C(C1CCCCC1)N1CCC(CO)(Cc2ccccc2Cl)CC1,-15.3
20,COc1ccccc1P(=O)(c1ccccc1)c1ccccc1NC(C)=O (stereo not shown),14.3
21,Cc1nc2ccccc2c(=O)[nH]1,3.94
22,CCCCNC(=O)CSc1nnc(-c2cccc(S(=O)(=O)N3CCOCC3)c2)o1,-18.1
23,COc1ccc(/C=C(\NC(=O)c2ccc([N+](=O)[O-])cc2)C(=O)N2CCOCC2)cc1,-75
24,CSc1sc(C(=O)N(C)C)cc1S(=O)(=O)C(C)C,1.94
25,O=C(Nc1ccccc1)C1=C(O)CC(c2ccoc2)CC1=Nc1ccccc1 (stereo not shown),15

row,SMILES,"hERG current change (%, negative = inhibition) at 10uM [%]"
1,CC(C)Oc1ccc(OCCn2c(S(=O)(=O)O)nc3c(N)ncnc32)cc1,15.9
2,Cn1c(O)c(C=NCCN2CCN(C(=O)c3ccccc3)CC2)c(=O)n(C)c1=O,-16.6
3,Cc1ccc(S(=O)(=O)N2CCN(CCNC(=O)C(=O)Nc3ccc(F)cc3)CC2)cc1,2.09
4,COc1ccc(O)c(C(=O)/C=C/c2cc3ccccc3o2)c1,7.22
5,Cc1cc(C)cc(NC(=S)N2CCN(C(=O)c3ccco3)CC2)c1,-0.347
6,Cc1c(C#N)c(NC(=O)CCl)n(Cc2cccs2)c1C,-11.4
7,O=C(CCc1nnc(CCCCc2ccccc2)o1)N1CCCCC1CCO (stereo not shown),-1.73
8,Cc1cc(NC(=O)COC(=O)c2n[nH]c3ccccc23)no1,8.9
9,CCN1C(=O)/C(=C/c2cccs2)N(C)C1=S,-7.99
10,CC1(C)C=C2[C@H]3CC[C@@H]4[C@@]5(C)CCC(=O)C(C)(C)[C@@H]5CC[C@@]4(C)[C@]3(C)CC[C@@]2(C(=O)O)CC1,-1.05
11,c1ccc(-c2nnc3ccc(N4CCCC4)nn23)cc1,7.51
12,COc1cccc(C(=O)Nc2ccc(N3CCN(C(=O)c4cccs4)CC3)cc2)c1,-19.7
13,O=C1CC(c2ccco2)CC2=C1C=Nc1ccccc1N2 (stereo not shown),-24.9
14,CN1CCN(S(=O)(=O)c2ccc([N+](=O)[O-])cc2)CC1,-14.6
15,CCc1nc(NCC2CCCN2CC)c2nnn(Cc3ccccc3F)c2n1 (stereo not shown),-54.2
16,CCN(CC)C(=O)C1CCN(Cc2cccc(OCc3ccccc3)c2)CC1.O=C(O)C(=O)O,-39.6
17,Cc1ccsc1C(=O)N1CCN(c2ncccn2)CC1,7.76
18,COC(=O)CN(c1cccc(C(C)=O)c1)S(C)(=O)=O,9.02
19,COc1cccc2c1-c1c(C(=O)O)cccc1C2=O,15.7
20,CCCCOC(=O)Cn1c(=O)c2c(nc3n2CCCCN3c2ccc(C)cc2)n(C)c1=O,-52.8
21,COc1ccc(-c2nc(CS(=O)CC(=O)NCc3ccccn3)c(C)o2)cc1 (stereo not shown),6.44
22,CCOc1c(OC(C)=O)ccc(/C=C/c2ccc3cccc(OC(C)=O)c3n2)c1[N+](=O)[O-],-4.23
23,COc1ccc(/C=C2/C(=O)NC(=S)N(C3CC3)C2=O)cc1CN1C(=O)c2ccccc2C1=O,-8.62
24,CC(c1ccccc1)C1C(C#N)=C(N)OC2=C1C(=O)CCC2 (stereo not shown),-6.39
25,Nc1[nH]n2c(=O)c3c(nc2c1N=Nc1ccccc1)CCCC3,-54.3

row,SMILES,"hERG current change (%, negative = inhibition) at 10uM [%]"
1,O=C(O)C(=O)O.Oc1ccccc1CN1CCC(C(O)(c2ccccc2)c2ccccc2)CC1,-68.5
2,O=C(O)C(=O)O.c1ccc(COc2ccc(OCCCN3CCCC3)cc2)cc1,-73.8
3,Cc1ccc(S(=O)(=O)N/N=c2\oc3ccccc3cc2C(=O)Nc2cccc(C)c2)cc1,-68.1
4,O=C(CN1C(=O)NC2(CCCC2)C1=O)OCc1ccc(Cl)cc1Cl,-20.9
5,Cc1ccc(NC(=O)CCn2cnc3ccccc3c2=O)c(C)c1,6.65
6,CC(CCc1ccccc1)N1CCN(C)CC1 (stereo not shown),-20.4
7,Cc1ccc(C2=NN(C(=O)CSc3nnnn3C)C(c3ccco3)C2)cc1 (stereo not shown),17.1
8,O=C(COc1ccccc1Cl)Nc1ccc(C(=O)c2ccc(C(=O)O)cc2)cc1,11.7
9,COCCNC(=O)c1onc(CSc2ccc(F)c(F)c2)c1C(=O)NCCOC,-25.5
10,O=C(COc1ccccc1-c1ccccc1)NCc1ccco1,-28
11,O=C(CCCNC(=O)/C(=C/c1ccc(F)cc1)NC(=O)c1ccccc1)OCc1ccccc1,-64.3
12,Cc1cc(C(=O)COC(=O)c2cccn2C)c(C)n1Cc1ccco1,21.4
13,COc1ccc(CCNC(=O)CSc2nnc3ccc(-c4ccccn4)nn23)cc1,-51.6
14,O=C(Nc1ccnn1C1CCN(C2CCC2)CC1)c1ccccc1Cl,-63.6
15,COc1ccc(Cn2nnnc2CN(CCCN2CCOCC2)Cc2cc3cc(OC)ccc3[nH]c2=O)cc1,-42.7
16,CCOC(=O)c1c(C=O)c(C)n(Cc2ccc(Cl)cc2)c1C,-18.8
17,CC(=O)N1CCc2cc(S(=O)(=O)NC(CC(C)C)C(=O)N3CCc4ccccc4C3)ccc21 (stereo not shown),-26.8
18,O=C(NCCc1ccc(Cl)cc1)C(=O)c1c[nH]c2ccccc12,-10.8
19,CN1C(=O)CSC1=NCC12CC3CC(CC(C3)C1)C2,-19.6
20,O=C(COc1ccc(Cl)cc1)N1CCN(S(=O)(=O)c2ccc(Cl)cc2)CC1,-11.9
21,NC(=O)c1ccccc1NC(=O)c1ccc2c(c1)OCO2,5.14
22,COc1cc(OC)cc(C(=O)N2CCN(C(=O)c3cccc(F)c3)CC2)c1,-3.19
